Results filed as inconclusive are left out. The source made the active and inactive calls. Unless noted, cut-off not given; nearly all actives show AC50 up to about 26 µM.
Legend:
[1] = growth inhibition of DIPG glioma cells, dose response, cell-based, SU-DIPG-XVII, MIPE5.0, CellTiter-Glo, qHTS (AID 1347060); conditions: SU-DIPG-XVII viability, CellTiter-Glo ATP luminescence;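 on AC50: cells exposed to compound for 48 hours before viability readout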
[2] = growth inhibition of DIPG glioma cells, dose response, cell-based, SU-DIPG-XIII, MIPE5.0, CellTiter-Glo, qHTS (AID 1347064; cut-off not given, nearly all actives have AC50 up to about 23 µM;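 on AC50: cells exposed to compound for 48 hours before the viability read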); conditions: SU-DIPG-XIII viability, CellTiter-Glo ATP luminescence
[3] = viability loss in pontine glioma line – cell-based, SU-DIPG-XXV, MIPE5.0, CellTiter-Glo, qHTS, dose response (AID 1347065); conditions: CellTiter-Glo ATP luminescence;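 further: cells exposed to compound for 48 hours before ATP readout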
[4] = JHH-DIPG-1 glioma cell viability, MIPE5.0 library, CellTiter-Glo luminescence, qHTS (AID 1347067); conditions: JHH-DIPG-1 glioma viability, CellTiter-Glo ATP luminescence;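 further: cells exposed to compound for 48 hours before readout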

| Compound | AC50 [1] | AC50 [2] | AC50 [3] | AC50 [4] | outcome [1] | outcome [2] | outcome [3] |
| --- | --- | --- | --- | --- | --- | --- | --- |
| N#Cc1c(N)nc(N)nc1N[C@H](c1nc2c(F)ccc(Cl)c2c(=O)n1-c1cccnc1)C1CC1 | 18.6 µM (active) | 13.2 µM (active) | 11.8 µM (active) |  |  |  |  |
| COc1cc(OC)cc(N2CCN(C(=O)Nc3nc4cc(F)ccc4nc3OC)CC2)c1 | 0.833 µM (active) | 2.63 µM (active) | 1.48 µM (active) | 1.32 µM (active) |  |  |  |
| CCCCOc1nc(N)c2c(n1)N(Cc1cccc(CN3CCCC3)c1)CC(=O)N2 |  |  |  |  | inactive | inactive | inactive |
| CCCc1cc(C)[nH]c(=O)c1CNC(=O)c1cc(-c2ccnc(N3CCN(C)CC3)c2)cc2c1cnn2C(C)C |  |  |  |  | inactive | inactive | inactive |
| Cn1cncc1C(N)(c1ccc(Cl)cc1)c1ccc2c(c1)c(-c1cccc(Cl)c1)cc(=O)n2C (stereo not given) | 18.6 µM (active) | 16.6 µM (active) | 8.33 µM (active) | 18.6 µM (active) |  |  |  |
| CC(C)(O)CS(=O)(=O)Nc1ccc2c(c1)CCN(C(=O)COc1cccnc1)C2 | 0.263 µM (active) | 0.0372 µM (active) | 0.0833 µM (active) | 0.0468 µM (active) |  |  |  |
| CCCCCCCOc1ccc(CCC(N)(CO)CO)cc1C(F)(F)F | 8.33 µM (active) | 8.33 µM (active) | 9.34 µM (active) | 8.33 µM (active) |  |  |  |
